High-throughput results (PubChem)
An excerpt weighted towards active compounds, which were near 2.2% of everything screened.
CF NFkB block: inhibitors of PAF-induced NF-kB signaling, primary screen, cell-based, GFP fluorescence, uHTS; KKLEB NF-kB-GFP reporter, GFP fluorescence overnight; inhibition, % at 5 µM; 360,000 compounds, 0.86% hits; AID 588850, 2011;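 active = at least 50% inhibition at 5 µM, scaled per plate between neutral and stimulator controls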;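 note: PAF is a Pseudomonas aeruginosa culture filtrate used as stimulus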
KKLEB tox: cytotoxicity in KKLEB CF airway cells, primary screen, cytotoxicity control for CF NF-kB inhibitor project, cell-based, uHTS, fluorescence assay plates. KKLEB CF airway cells viability, ATPlite luminescence, overnight; hits give low values; cells stimulated with P. aeruginosa culture filtrate. activity change (cytotoxicity), % at 5 µM. 360,000 compounds, 0.36% hits;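 active = corrected activity change at or below -50% at 5 µM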
hiPSC survival: enhancers of single-cell hiPSC survival, primary screen, ATPlite luminescence. 360,000 compounds, 0.044% hits. 100% = ROCK inhibitor wells, 0% = DMSO. survival enhancement, % at 20 µM; in the data active = survival enhancement above about 18%;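 note: cells exposed to compounds for 16 hours before the ATP read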
PPC-1+TRAIL kill: compounds killing PPC-1 cancer cells with TRAIL present, primary screen, TRAIL potentiator project, ATPLite luminescence, uHTS. PPC-1 cells + TRAIL, ATPLite viability luminescence. cell killing (% activity), % at 4 µM or 5 µM. 220,000 compounds, 0.41% hits;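 active = cell killing above 50% in the first pass at 4 µM, then a duplicate retest at 5 µM averaging 50% or more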
HIF-2a block: HIF-2a reporter inhibitors, primary screen, luminescence, 786-0 RCC cells. 786-0 RCC cells HIF-2a reporter, luciferase luminescence, overnight. inhibition, % at 18.8 µM. 360,000 compounds, 0.72% hits;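 active = inhibition of the luminescence signal of 40% or more relative to plate controls, in a single-dose primary screen at 18.75 µM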
C8 TRAIL sens: viability loss with TRAIL in NB7+C8 cells, primary screen, TRAIL sensitizer project, cell-based, ATPlite luminescence; 360,000 compounds, 1% hits; inhibition (viability loss, TRAIL sensitization), % at 10 µM;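 active = compounds causing at least 50% loss of cell viability in the single-dose screen, relative to plate controls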
Mdm2 MdmX conf: retested Mdm2-MdmX interaction blockers, confirmation, cell-based, luminescence, single concentration, set 2. AID 504601, 2011. inhibition, % at 8 µM. 740 compounds, 99% hits. shares compounds with HIF-2a block. SaOS-2 split-luciferase Mdm2/MdmX complementation;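 active = mean inhibition of the luminescence signal across two replicates at or above 26 percent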
Target sequence (O15151 whole entry, looked up): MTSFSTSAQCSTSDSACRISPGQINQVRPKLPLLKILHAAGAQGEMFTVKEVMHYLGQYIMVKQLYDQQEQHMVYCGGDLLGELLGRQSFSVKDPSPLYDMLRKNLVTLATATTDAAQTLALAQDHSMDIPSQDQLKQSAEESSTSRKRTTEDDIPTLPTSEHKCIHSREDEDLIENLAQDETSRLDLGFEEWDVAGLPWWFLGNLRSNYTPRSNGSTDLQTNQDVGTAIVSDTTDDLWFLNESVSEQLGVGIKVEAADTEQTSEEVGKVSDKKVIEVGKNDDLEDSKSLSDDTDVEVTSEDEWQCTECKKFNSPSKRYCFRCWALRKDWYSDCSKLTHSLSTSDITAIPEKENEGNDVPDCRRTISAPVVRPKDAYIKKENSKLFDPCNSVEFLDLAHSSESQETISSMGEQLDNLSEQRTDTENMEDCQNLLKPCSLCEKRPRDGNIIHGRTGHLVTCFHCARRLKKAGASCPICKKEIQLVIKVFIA
Target sequence (Q00987 whole entry, looked up): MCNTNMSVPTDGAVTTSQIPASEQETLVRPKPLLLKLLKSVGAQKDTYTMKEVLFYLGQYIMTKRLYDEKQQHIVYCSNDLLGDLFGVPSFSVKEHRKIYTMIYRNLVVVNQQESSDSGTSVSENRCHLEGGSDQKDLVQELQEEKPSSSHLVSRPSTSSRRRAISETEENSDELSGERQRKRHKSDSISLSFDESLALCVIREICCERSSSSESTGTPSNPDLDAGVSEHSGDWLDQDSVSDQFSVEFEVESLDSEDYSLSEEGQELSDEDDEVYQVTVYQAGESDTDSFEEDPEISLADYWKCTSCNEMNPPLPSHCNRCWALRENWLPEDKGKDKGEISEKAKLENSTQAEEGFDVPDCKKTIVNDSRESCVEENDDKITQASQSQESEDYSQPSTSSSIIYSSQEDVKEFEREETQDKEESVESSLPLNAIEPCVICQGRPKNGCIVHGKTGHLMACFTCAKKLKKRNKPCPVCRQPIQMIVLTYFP
HIF-2a conf: HIF-2a reporter inhibitor retest, confirmation, luminescence, 786-0 RCC cells; shares compounds with HIF-2a block; HIF-2a luciferase reporter luminescence, overnight; inhibition, % at 18.8 µM; 1,800 compounds, 56% hits; AID 651580, 2012;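 active = mean inhibition across four replicates of at least 40 percent at the single tested concentration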
HIF-1a counter: HIF-1a luciferase reporter signal reduction – MiaPaCa-2 cells, single concentration, counter-screen for HIF-2a inhibitor project, confirmation; AID 651589, 2012; 1,800 compounds, 72% hits; inhibition, % at 18.8 µM; MiaPaCa-2 HIF-1a luciferase reporter, desferoxamine, overnight; shares compounds with HIF-2a block;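 active = mean inhibition of the reporter signal across four replicates at the single tested dose of 50% or more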
Each line names hits and unclear results; the compound was inactive in the other large screens (follow-up assays come after a bar, where shown); ! = not active in a repeat.

COc1ccc([C@H]2C[C@H](O)[C@@H](n3cc(-c4ccc(F)cc4)nn3)CN2Cc2cccs2)cc1	HIF-2a block 77.0 (no result: PPC-1+TRAIL kill) | HIF-2a conf inactive | HIF-1a counter 104.2
Cc1cccc(C(=O)Nc2cccc(C(=O)N/N=C/c3ccncc3)c2)c1	none
COc1ccc(-c2csc(NC(C)=O)n2)cc1OC	none
CCOc1ccccc1NC(=O)N1CCC(C(=O)c2ccc(F)cc2)CC1	HIF-2a block 41 | HIF-2a conf inactive | HIF-1a counter inactive
CC(C)Cc1nnc(NC(=O)c2ccc3c(c2)OCCO3)s1	none (no result: PPC-1+TRAIL kill)
COc1ccc(NC(=S)NC(NC(=O)/C=C/c2ccccc2)C(Cl)(Cl)Cl)cc1 (configuration not stated)	HIF-2a block 65.8 | HIF-2a conf inactive | HIF-1a counter inactive
CC(=O)c1ccc(Nc2cc(C)nc3c(C)cc(C)cc23)cc1	HIF-2a block 59 | HIF-2a conf inactive | HIF-1a counter 85
CCN(CC(=O)Nc1c(F)cccc1F)C(=O)Cc1csc(-c2ccccc2)n1	none (no result: PPC-1+TRAIL kill)
Cc1cccc(C(=O)Nc2ccc(C(=O)/C=C/c3cccnc3)cc2)c1	HIF-2a block 76.1 | HIF-2a conf inactive | HIF-1a counter 104.5
COc1cccc(NC(=O)Nc2nc(-c3ccc(OC)c(OC)c3)cs2)c1	CF NFkB block 109, KKLEB tox -100, C8 TRAIL sens 97 (no result: PPC-1+TRAIL kill) | Mdm2 MdmX conf 103
COc1ccc2c(n1)Sc1nc3ccccc3nc1N2	HIF-2a block 92, C8 TRAIL sens 77 | HIF-2a conf inactive | HIF-1a counter inactive
O=C(NCCc1ccccc1)c1ccc2c(c1)OCCCO2	KKLEB tox -52, HIF-2a block 92, C8 TRAIL sens 92 (no result: PPC-1+TRAIL kill) | Mdm2 MdmX conf 99
Cc1ccccc1NC(=S)NC(NC(=O)COc1ccccc1)C(Cl)(Cl)Cl (configuration not stated)	none
CCOC(=O)c1c(C)nn(-c2ccc(NC(=O)/C=C/C(=O)O)cc2)c1C	HIF-2a block 74.5 | HIF-2a conf 48.2 | HIF-1a counter inactive
N#CCCN(C(=O)CCl)c1cccc(Cl)c1	none | Mdm2 MdmX conf 101
O=C(CSc1nc2ncccc2[nH]1)c1ccc2c(c1)OCO2	none
Cc1ccc(-c2nc(N)c3c(-c4ccc(C)cc4)nn(C(C)(C)C)c3n2)cc1	none
Cn1c(/C=C/c2cccc([N+](=O)[O-])c2)c([N+](=O)[O-])c(=O)n(C)c1=O	HIF-2a block 45 (no result: PPC-1+TRAIL kill) | HIF-2a conf inactive | HIF-1a counter 57
CCCNC(=O)c1c(O)c2c([nH]c1=O)CCCC2	none (no result: PPC-1+TRAIL kill)
C/C(=N\NC(=O)c1c[nH]c2ccccc12)c1ccccn1	none
COc1ccccc1-c1sc2cc3c(cc2c1-c1ccc(OCCN2CCOCC2)cc1)OCO3	none (no result: PPC-1+TRAIL kill)
Cc1ccccc1OCc1n(CC(=O)OC2CC(C)CCC2C(C)C)c2ccccc2[n+]1C (configuration not stated)	CF NFkB block 83, KKLEB tox -83, HIF-2a block 94! | Mdm2 MdmX conf 102 | HIF-2a conf inactive | HIF-1a counter 107
Cc1c(CC(=O)NCCCC(=O)O)c(=O)oc2cc3c(cc12)CCC(C)(C)O3	HIF-2a block 61 (no result: PPC-1+TRAIL kill) | HIF-2a conf 81 | HIF-1a counter 86
Cc1ccc(CS(=O)(=O)c2ncc(Cl)c(C(=O)Nc3ccc(OC(F)F)cc3)n2)cc1	CF NFkB block 94, KKLEB tox -100, HIF-2a block 93, C8 TRAIL sens 88 (no result: PPC-1+TRAIL kill) | Mdm2 MdmX conf 103
Cc1[nH]c2ccccc2c1C(=O)CN1C(=O)NC2(CC(C)CC(C)(C)C2)C1=O (configuration not stated)	HIF-2a block 45 | HIF-2a conf inactive | HIF-1a counter 62
O=C(COc1coc(CN2CCc3ccccc32)cc1=O)Nc1ccccc1	none (no result: PPC-1+TRAIL kill)
O=[N+]([O-])c1ccccc1CCc1cnc(Cl)s1	none (no result: PPC-1+TRAIL kill)
CCNS(=O)(=O)c1ccc(CCC(=O)N2CCN(c3ccccc3)CC2)cc1	none (no result: PPC-1+TRAIL kill)
CC(C(=O)Nc1ccccc1F)N1CCN(S(=O)(=O)c2ccc(C(F)(F)F)cc2)CC1 (configuration not stated)	none (no result: PPC-1+TRAIL kill)
Cn1c(/C=C/c2ccc(Cl)cc2)c([N+](=O)[O-])c(=O)n(C)c1=O	HIF-2a block 63 (no result: PPC-1+TRAIL kill) | HIF-2a conf 44 | HIF-1a counter inactive
COc1ccc(CCNC(=O)C(CCC(N)=O)NS(=O)(=O)c2ccc(Cl)cc2)cc1OC (configuration not stated)	none (no result: PPC-1+TRAIL kill)
Cc1ccc2c(c1)Oc1ccc([N+](=O)[O-])cc1C(=O)N2	none
O=C1OCCC1Sc1nnc(-c2ccccc2)o1 (configuration not stated)	none
COc1ccc(Cl)cc1NC(=O)CSc1nc(Nc2ccccc2)nc(N2CCOCC2)n1	none (no result: PPC-1+TRAIL kill)
O=C(O)CCC(=O)NNc1nc2ccccc2nc1-c1ccccc1	none
NCCCNc1nc(N)c([N+](=O)[O-])c(NC2CCCCC2)n1	HIF-2a block 48 (no result: PPC-1+TRAIL kill) | HIF-2a conf inactive | HIF-1a counter 99
CC(C)(C)C(=O)/C(=C\c1ccc([N+](=O)[O-])cc1)n1cncn1	none (no result: CF NFkB block, KKLEB tox, hiPSC survival, HIF-2a block, C8 TRAIL sens)
Nc1c(C(=O)N2CCOCC2)sc2nc3c(cc12)CCCC3	HIF-2a block 46.4, C8 TRAIL sens 57.3 (no result: PPC-1+TRAIL kill) | HIF-2a conf 46.9 | HIF-1a counter inactive
CCN(CC)c1ccc2c(c1)oc(=O)c1c(Cl)cc(=O)oc12	HIF-2a block 93, C8 TRAIL sens 70 | Mdm2 MdmX conf 103
Cc1cc(F)ccc1S(=O)(=O)Nc1ccccc1C(=O)Nc1ncn[nH]1	none
O=C1CC(N2CCN(S(=O)(=O)c3ccc([N+](=O)[O-])cc3)CC2)C(=O)N1c1ccccc1F (configuration not stated)	none (no result: PPC-1+TRAIL kill)
Cc1cc(C)cc(NS(=O)(=O)c2ccc3c(c2)c(=O)n(C)c(=O)n3C)c1	HIF-2a block 50, C8 TRAIL sens 80 | HIF-2a conf 41 | HIF-1a counter 101
CC[C@@H](C)C(N)c1cn([C@@H](CCC(=O)O)C(=O)N2CCNCC2)nn1 (some centres not stated)	none
COc1ccccc1N1CCN(Cc2ccc(OC)c(OC)c2OC)CC1	none
